MRP1 act: activates MRP-1; H69AR cells + doxorubicin, viability rescue, CellTiter-Glo; viability increase, % at 10 µM; 140,000 compounds, 0.61% hits; AID 799;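 active means viability gain under doxorubicin at or above a set limit, the compound median plus 3 SD, cut at about 4.7% in these data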;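 further: MRP-1 overexpressing cells given doxorubicin 25 µM after compound pretreatment; 18-22 h compound pretreatment then 72 h with doxorubicin before readout; 0% = doxorubicin-only wells and 100% = vehicle-treated cells without doxorubicin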
Mac1 fbg enh: enhancers of human CD11b/CD18 binding to fibrinogen | P05107+P11215 | K562 CD11b/CD18 adhesion to fibrinogen, ATPlite luminescence | activation, % at 10 µM | 93,000 compounds, 0.07% hits | AID 1499;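 active means 10 µM primary screen giving 50% or more activity, confirmed by 40% or more on retest at that dose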
Target sequence (P05107 whole entry, looked up, other chains not shown): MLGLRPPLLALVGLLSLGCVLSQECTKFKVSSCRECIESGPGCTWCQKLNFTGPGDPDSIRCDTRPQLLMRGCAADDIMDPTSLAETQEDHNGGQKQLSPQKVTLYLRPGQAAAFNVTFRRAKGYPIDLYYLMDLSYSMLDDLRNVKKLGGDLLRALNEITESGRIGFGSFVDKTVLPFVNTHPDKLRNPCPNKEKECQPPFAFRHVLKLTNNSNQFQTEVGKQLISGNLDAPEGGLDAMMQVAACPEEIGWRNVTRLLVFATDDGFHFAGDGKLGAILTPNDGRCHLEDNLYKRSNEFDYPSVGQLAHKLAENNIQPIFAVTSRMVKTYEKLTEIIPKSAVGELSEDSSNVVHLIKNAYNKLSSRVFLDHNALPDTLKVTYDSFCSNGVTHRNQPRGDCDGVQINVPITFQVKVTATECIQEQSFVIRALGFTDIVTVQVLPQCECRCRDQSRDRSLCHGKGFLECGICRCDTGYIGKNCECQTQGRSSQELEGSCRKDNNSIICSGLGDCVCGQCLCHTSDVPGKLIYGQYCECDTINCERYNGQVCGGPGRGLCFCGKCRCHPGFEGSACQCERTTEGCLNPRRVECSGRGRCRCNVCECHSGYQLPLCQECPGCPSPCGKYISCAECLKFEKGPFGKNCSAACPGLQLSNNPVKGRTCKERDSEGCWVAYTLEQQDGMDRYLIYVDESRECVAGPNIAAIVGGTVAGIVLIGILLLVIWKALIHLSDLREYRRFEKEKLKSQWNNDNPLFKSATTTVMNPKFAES
MRP resist rev: MRP-mediated drug resistance reversal | H69AR cells + 2 uM doxorubicin, CellTiter-Glo, 72 h | differential viability (reversal), % at 10 µM | 85,000 compounds, 0.04% hits | AID 602;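 active means viability drop by adding the cancer drug above about 55%, with treated viability meeting a 40% cutoff, limit read from the data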;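 further: viability without doxorubicin minus viability with 2 µM doxorubicin for each compound; larger differential means the compound sensitizes cells more to doxorubicin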
Mac1 fbg inh: inhibitors of human CD11b/CD18 binding to fibrinogen | K562 CD11b/CD18 adhesion to fibrinogen, ATPlite luminescence; Mn2+ added to activate the integrin | inhibition, % at 10 µM | P05107+P11215 | 93,000 compounds, 0.54% hits;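 active means primary inhibition of 50% or more at 10 µM, then 40% or more on retest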
PTK2B oligo ant: blocks oligomerization of human Pyk2 in cells | z-score (the deposit names both 25 µM and 10 µM) | 99,000 compounds, 0.83% hits | Q293 cells, Pyk2 FERM NanoBiT luminescence; stronger effect = lower value | Q14289;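 active means Z-score of -3 or lower, scaled per plate to the spread of control and sample wells; inactive means z-score above -3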;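 further: negative z-score means lost luminescence so less FERM oligomerization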
Cav32 inh: blocks human Cav3.2 T-type calcium channel | Cav3.2-expressing cells, Fluo-4 calcium fluorescence FDSS; stronger effect = lower value | B-score at 10 µM | 100,000 compounds, 4% hits | O95180;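 active means single-dose well whose peak fluorescence ratio is a statistical outlier from its plate by either plate-standardised score or position-corrected B-score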
Numbers without * were called inactive; x = no result given. Only some compounds are listed: those with a hit (about 4.1% of all), similar ones and a draw of the others.

SMILES	MRP1 act	Mac1 fbg enh	MRP resist rev	Mac1 fbg inh	PTK2B oligo ant	Cav32 inh
c1ccn2c(Cc3nnc4ccccn34)nnc2c1	0	-1	x	-10	-0.02	1.5
CC(=O)OC1CCC2(C)C(COc3ccc4ccc(=O)oc4c3)C(C)(O)CCC2C1(C)C (stereo unspecified)	-5	2	x	10	-3.3*	-3.4
CC(C)(C)CC(C)(C)NCC(O)COc1ccc2c(c1)CCC2 (stereo unspecified)	x	x	x	x	3.2	-8.3*
C1=C(CCNc2ncnc3c2[nH]c2ccccc23)CCCC1	-6	-9	x	100*	x	x
O=C(Nc1nnc(-c2cccs2)o1)c1cccc(Oc2ccccc2)c1	-4	1	-18	34	x	-8.3*
Cc1[nH]c2ccccc2c1C1C(c2ccccc2)=NN=C(C(C)C)N1O (stereo unspecified)	-5	x	6	x	-3.6*	-5.4*
COc1ccccc1NC(=O)N(CCN(C)C)Cc1cc2cc(C)ccc2[nH]c1=O	-3	-1	0	-5	2.1	0.19
CC(=O)Nc1cc(C(=O)OCC(=O)c2ccc(C)cc2)ccc1C	-1	x	x	x	x	x
Cn1c(=O)c2c(nc(NCc3ccco3)n2Cc2ccccc2Cl)n(C)c1=O	-3	-1	2	4	1.1	0.076
Cc1ccnc(Nc2nc3ccccc3o2)n1	-2	-1	-8	5	x	0.63
O=C1c2ccccc2NC(c2ccco2)N1O (stereo unspecified)	-2	0	-8	-19	-0.92	-0.91
CCCCc1c(O)nc2sccn2c1=O	-2	x	x	x	-0.32	x
NS(=O)(=O)c1ccc(NC(=O)COC(=O)C2(c3ccccc3F)CCCC2)cc1	-1	x	x	x	x	x
O=C(NCC1CCN(c2ccc(S(=O)(=O)N3CCOCC3)cc2)CC1)c1ccc(Cl)cc1	-3	-3	10	-4	0.35	-5.4*
Cc1cc2ncn(C(=O)c3ccc4c(c3)OCO4)c2cc1C	-1	4	9	-14	0.47	0.62
CCOC(=O)c1cccc(NC2c3ccccc3C(=O)N2Cc2ccco2)c1 (stereo unspecified)	-5	-10	12	56	x	-6.6*
O=C(/C=C/c1ccccc1)NCCSc1ccc(Cl)cc1	2	x	x	x	1.8	-4.3*
O=C(Nc1ccccc1Cl)C1CCN(Cc2cnn(-c3ccccc3)c2-n2cccc2)CC1	-4	2	-4	-12	-0.8	-8.3*
C/C(=N\OC(=O)c1ccc(F)cc1)c1nccs1	-1	x	x	x	0.59	-0.91
CCN(CCCNC(=O)Cn1ncc2c(=O)oc3ccccc3c21)c1cccc(C)c1	-3	-2	-29	6	x	x
NC(=O)C1CCN(C(=O)c2cc(S(=O)(=O)N3CCOCC3)c(Cl)cc2Cl)CC1	-2	-2	6	-28	0.58	0.34
CCN1/C(=C/c2ccc3cccc(C)c3[n+]2CC)Sc2ccccc21	-3	x	x	x	-2.6	-3.9*
Clc1cccc(-c2ccc(/C=N/n3cnnc3)o2)c1Cl	-6	x	24	x	-0.32	-0.43
CC1=CC(C)(C)N2C(=O)C3(SCC(=O)N3c3ccc(F)cc3)c3cc(C)cc1c32 (stereo unspecified)	-2	1	4	14	-2.5	-2.4
COc1ccc(CCN2C(=O)CC(N3CCN(c4ccccn4)CC3)C2=O)cc1OC (stereo unspecified)	0	-3	7	-1	-1.1	0.39
SMILES	MRP1 act	Mac1 fbg enh	MRP resist rev	Mac1 fbg inh	PTK2B oligo ant	Cav32 inh
COc1ccc(C2CC(c3ccc(Br)cc3)Nc3nc(N)nn32)cc1 (stereo unspecified)	1	4	12	-12	-0.77	-0.67
O=C(NC(=S)N(Cc1ccccc1)Cc1ccccc1)c1ccccc1F	-3	0	x	9	-0.9	-6.2*
O=c1c2cc(Br)ccc2nc(-c2cccc(C(F)(F)F)c2)n1O	-6	x	x	x	-0.7	-7.9*
CCOC(=O)CC(=O)CSc1nc2sc(C)cc2c(=O)n1Cc1ccco1	-1	2	8	-8	0.22	0.26
COc1ccc(/C=C2/N=C(SC3CCOC3=O)N(c3cccc(OC)c3)C2=O)cc1 (stereo unspecified)	5.2*	14	x	2	x	x
Oc1ccccc1C1=Nc2nc3ccccc3n2C(c2ccccc2)C1 (stereo unspecified)	-6	-5	-1	8	-0.22	-7.8*
O=C(Nc1nc(-c2ccccc2)cs1)C1CCCCN1S(=O)(=O)c1ccccc1 (stereo unspecified)	-3	16	-21	3	-3.7*	-1.8
O=C(N1CCN(c2ccccc2)CC1)C12CC3CC(CC(C3)C1)C2	-3	6	-2	2	-0.99	-1.6
O=C(c1nn(Cc2ccccc2)c(=O)c2ccccc12)N1CCN(C/C=C/c2ccccc2)CC1	-3	x	-18	x	-0.91	-6.7*
Cc1ccc2c(c1)N(CCC(=O)NCC1COc3ccccc3O1)C(=O)CO2 (stereo unspecified)	0	0	3	-8	-0.02	-2.8
CCc1nc(SCC(=O)Nc2nnc(CC)s2)c2c(C)c(C)sc2n1	-1	72	x	-16	-2.1	0.008
O=C(Nc1nc2ccccc2s1)C1CC(=O)N(c2ccccc2)C1 (stereo unspecified)	-4	-4	-28	6	-0.29	-5.1*
O=C(c1ccc(CN2CCOCC2)cc1)N1CCN(c2ccccc2)CC1	-2	x	5	x	-1.2	1
CC1CCCCN1c1ncnc2ccccc12 (stereo unspecified)	-3	-4	x	69*	0.72	0.71
COc1cccc(-c2nc(CS(=O)(=O)CC(=O)NCc3ccccc3)c(C)o2)c1	-2	1	9	14	x	x
COc1ccc(NC(=O)CSc2nnc(Cc3cccn3C)n2-c2ccc(C)cc2)cc1OC	-2	-2	-10	-1	2.5	-2.2
COC(=O)c1c(C)c(OC(=O)c2c(C)cc(O)c(C=O)c2O)cc(C)c1O	x	x	x	x	x	0.89
CC(C)NC(=O)c1cc(-c2ccco2)nn1-c1ccc(Cl)cc1	-3	x	x	x	0.31	-4
CCc1ccc(OCCNC(=O)c2ccccc2SCc2ccccc2)cc1	-4	-3	x	32	-1.6	-6.8*
COc1ccc(/C=C2\CCc3ccccc3C2=O)cc1Cn1nc(C)c(Br)c1C	x	x	-4	x	x	x
CCOC(=O)Cc1csc(SCC(=O)Nc2cccc(Cl)c2)n1	-3	-3	2	44	1.3	-3.8*

Screening results as filed in PubChem.
